A word on the inhibition: it is the relative decrease from the control value, in per cent.

The text below walks through data of PubChem BioAssay.

Assay [1] in a line: rapamycin-like changes in RPL19A-GFP expression – cell-based, S. cerevisiae, multiplex flow cytometry, primary screen (AID 1862; in the data active = percent of DMSO control GFP below about 86%;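 note: lower values mimic rapamycin by blocking the RPL19A rise seen in DMSO cells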). To be noted: S. cerevisiae RPL19A-GFP strain, flow cytometry fluorescence, 3 h; at 10 µM; stronger effect = lower value. (In general: Flow cytometry measures light scatter and fluorescence of single cells or particles in a stream.)
Assay [2] is described as follows: TOR pathway GLN3 branch reporter MEP2-GFP changes – S. cerevisiae, multiplex flow cytometry, primary screen (AID 1867).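 Note: median GFP channel fluorescence of barcode-gated MEP2-GFP cells measured by flow cytometry.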 To be noted: S. cerevisiae MEP2-GFP strain, 3 h, at 10 µM, stronger effect = higher value, 100% means same as DMSO wells.
Assay [3] is described as follows: TOR pathway RTG branch CIT2 reporter changes – S. cerevisiae, GFP fusion, multiplex flow cytometry, primary screen (AID 1870;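 active = percent response above a set limit, the screen-wide mean plus 3 SD, cut at about 130% in these data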;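 note: barcoded CIT2-GFP strain pooled with four other GFP strains with rapamycin as positive control; median GFP fluorescence per well over plate mean of DMSO wells so 100% = DMSO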). To be noted: S. cerevisiae CIT2-GFP expression, 3 h, at 10 µM, stronger effect = higher value.
Assay [4] in a line: TOR pathway LAP4-GFP level changes – S. cerevisiae, multiplex flow cytometry, primary screen (AID 1873;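 active = GFP signal, as percent of the solvent control, above the screen mean plus 3 SD, about 149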). The settings on record: S. cerevisiae LAP4-GFP expression, 3 h, at 10 µM, stronger effect = higher value.
Assay [5] can be described thus: yeast AGP1-GFP level changes, GLN3 branch – cell-based, multiplex flow cytometry, S. cerevisiae, primary screen (AID 1887;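 active = GFP signal above the screen-wide mean plus 3 SD, that is over about 124.5% of the solvent control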;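 note: AGP1-GFP fusion strain of S. cerevisiae within a five-strain barcoded multiplex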). The settings on record: 3 h, at 10 µM, stronger effect = higher value.
Assay [6] in a line: reduced mouse 2C T cell binding to pMHC/ICAM-1 vesicles – MLPCN validation set, flow cytometry, LFA-1/ICAM-1 modulator project, pilot screen (AID 2523;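 active = response below a set limit, under 55% cells CD8-positive and vesicle-bound, and CD8 cells' 90th-percentile brightness under 279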;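 for vesicle binding response: mean PE anti-B7-1 fluorescence of CD8+ cells relative to row control; 100% = QL9-loaded vesicles with DMSO vehicle in the same plate row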). The settings on record: 2C mouse CD8+ T cells, at 7 µM, stronger effect = lower value; double positive events: measured here: CD8+/vesicle+ event percentage.
Assay [7] concerns the target Integrin beta-1 (Homo sapiens) + Integrin alpha-4 (Homo sapiens) (UniProt P13612+P05556). Kind of assay: alpha4beta1 integrin LIBS antibody binding reduction – U937 cells, HUTS-21 mAb, flow cytometry, validation set, VLA-4 allosteric modulator project, pilot screen (AID 2674;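 active = inhibition above 50%, about 3 SD of the validation set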;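 note: antibody binding induced by the VLA-4 ligand LDV present at three times its Kd; 0% = LDV ligand with antibody and no compound and 100% = antibody without LDV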). The settings on record: HUTS-21 LIBS mAb binding, at 6.7 µM, stronger effect = higher value, binding induced by LDV ligand.

Assay [8] in a line: calorie-restriction mimetic ROS inhibitors, yeast – validation compound set, pilot screen (AID 2706;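 active = superoxide response below 65% of plate, a cut near 3 SD across the whole screen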;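 note: yeast exposed to compound for one week at 30 degrees C before staining; 100% = mean of all compound wells on the same plate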). The settings on record: S. cerevisiae aging, superoxide DHE fluorescence; at 10 µM, stronger effect = lower value.
The target in assay [9] is Beta-adrenergic receptor kinase 1 (Homo sapiens) (UniProt P25098). Kind of assay: GRK2 binders displacing RNA aptamer, biochemical, validation, human GRK2, bead flow cytometry (AID 488806;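 active = aptamer binding inhibition above 30%, about 3 SD of noise from non-fluorescent compounds; inactive = inhibition at or below 30%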). The settings on record: bead-bound GRK2, FAM-aptamer displacement, at 10 µM, stronger effect = higher value.
Assay [10] concerns the target AP-2 complex subunit beta (Homo sapiens) (UniProt P63010). Kind of assay: beta-arrestin/AP2 interaction blockers – biochemical, validation set, GST-AP2 beads, flow cytometry, pilot screen (AID 504541;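 active = inhibition above 54%, about 3 SD of non-fluorescent compounds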;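 note: AP2 carries R879A mutation and is captured from E. coli lysate; bead-bound FITC arrestin peptide fluorescence measuring arrestin peptide binding to AP2; 0% = DMSO wells and 100% = excess unlabeled arrestin peptide control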). To be noted: FITC arrestin peptide, at 10 µM, stronger effect = higher value, AP2 beta2 appendage fragment, R879A mutant.
Assay [11] can be described thus: cytosolic pH regulators acting via V-ATPase – S. cerevisiae, pHLuorin, HTS validation (AID 504600; in the data active = response above about 15%;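 note: plate controls were DMSO for no effect and reference compound for full effect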). The settings on record: V-ATPase proton transport, at 10 µM, stronger effect = higher value.
Assay [12] has as its system anti-desmoglein-3 scFv antibody binding to human DSG3. In words: blockers of pathogenic pemphigus antibody–desmoglein-3 binding – biochemical, validation compound set, bead-based, flow cytometry, pilot screen (AID 588368;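 active = binding below the plate cutoff, the plate median minus 3 SD, with a reading above zero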;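 note: signal is the median channel fluorescence of bead-bound GFP antibody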). The settings on record: Protein G beads, DSG3-Fc, scFv-GFP binding, at 10 µM, stronger effect = lower value.
Assay [13] is described as follows: Nile Red efflux blockade in pump-expressing yeast – validation compound set, multiplex, phenotypic, pilot screen (AID 588506;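 active = efflux inhibition above 0.42, the validation set average plus 4 SD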;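 note: Nile Red retained in cells so higher fluorescence means more efflux inhibition; 0 = negative control wells and 1 = enniatin B 25 µM full block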). To be noted: S. cerevisiae pump-expressing triplex, Nile Red efflux flow cytometry; at 10 µM; stronger effect = higher value; the pumps come from Candida albicans.
The target of assay [14] is ATP-binding cassette sub-family B member 6 (Homo sapiens) (UniProt Q9NP58). In words: blockers of ABCB6-driven porphyrin uptake – K562-ABCB6 cells, flow cytometry, validation set, pilot screen (AID 588550;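 active = inhibition above the screen-wide mean plus 3 SD, about 51%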;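 note: 0% = DMSO wells and 100% = benzethonium chloride 70 µM positive control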). The settings on record: K562-ABCB6 porphyrin accumulation, 1 h, at 10 µM, stronger effect = higher value.
Assay [15] is described as follows: AML differentiation inducers, ER-HoxA9 marrow cells – cell-based, GFP/MAC1 double positive, flow cytometry, validation set, primary screen (AID 588685;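 active = differentiation response of at least 50%, scaled between solvent and reference control, from cells with both markers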;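 note: compound exposure lasts four days before antibody staining and flow analysis; 0% = DMSO wells and 100% = 5 µM fulvestrant positive control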). To be noted: stronger effect = higher value, normalized: vehicle 0, fulvestrant 100.

Molecules are shown by their SMILES. Inconclusive results are not listed. Active and inactive are the calls of the source.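 Rule for the calls, unless noted: active = GFP response, as percent of the DMSO control, above the screen-wide mean plus 3 SD, about 139; inconclusive = no response measured because the compound's own fluorescence interfered; inactive = the rest.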

Sequence of AP-2 complex subunit beta (Homo sapiens) (P63010 whole entry, looked up, the tested form may be a part, one chain of several): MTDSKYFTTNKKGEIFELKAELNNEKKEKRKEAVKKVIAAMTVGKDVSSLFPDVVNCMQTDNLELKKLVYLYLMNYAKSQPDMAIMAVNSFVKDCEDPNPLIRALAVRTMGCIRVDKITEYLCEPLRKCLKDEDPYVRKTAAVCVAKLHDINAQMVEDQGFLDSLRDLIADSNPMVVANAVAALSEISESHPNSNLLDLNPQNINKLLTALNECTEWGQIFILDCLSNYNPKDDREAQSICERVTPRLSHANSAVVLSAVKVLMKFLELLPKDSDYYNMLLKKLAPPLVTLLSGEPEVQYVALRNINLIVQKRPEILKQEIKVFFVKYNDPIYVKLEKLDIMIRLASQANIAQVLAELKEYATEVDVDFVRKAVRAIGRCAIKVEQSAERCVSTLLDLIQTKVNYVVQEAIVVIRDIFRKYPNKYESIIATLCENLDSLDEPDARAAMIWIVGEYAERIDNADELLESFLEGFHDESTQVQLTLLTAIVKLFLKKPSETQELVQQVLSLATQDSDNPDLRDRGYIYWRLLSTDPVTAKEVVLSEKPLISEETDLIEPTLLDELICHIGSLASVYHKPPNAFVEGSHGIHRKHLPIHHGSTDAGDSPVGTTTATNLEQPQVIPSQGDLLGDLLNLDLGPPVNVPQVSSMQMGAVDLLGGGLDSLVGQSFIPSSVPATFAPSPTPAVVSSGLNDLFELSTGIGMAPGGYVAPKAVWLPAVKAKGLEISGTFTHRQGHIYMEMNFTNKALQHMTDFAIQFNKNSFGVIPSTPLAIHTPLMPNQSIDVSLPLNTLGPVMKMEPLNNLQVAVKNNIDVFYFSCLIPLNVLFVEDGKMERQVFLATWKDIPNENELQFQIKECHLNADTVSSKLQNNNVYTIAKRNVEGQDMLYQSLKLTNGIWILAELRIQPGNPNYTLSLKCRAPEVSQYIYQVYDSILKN
Sequence of Integrin beta-1 (Homo sapiens) + Integrin alpha-4 (Homo sapiens) (P05556 whole entry, looked up): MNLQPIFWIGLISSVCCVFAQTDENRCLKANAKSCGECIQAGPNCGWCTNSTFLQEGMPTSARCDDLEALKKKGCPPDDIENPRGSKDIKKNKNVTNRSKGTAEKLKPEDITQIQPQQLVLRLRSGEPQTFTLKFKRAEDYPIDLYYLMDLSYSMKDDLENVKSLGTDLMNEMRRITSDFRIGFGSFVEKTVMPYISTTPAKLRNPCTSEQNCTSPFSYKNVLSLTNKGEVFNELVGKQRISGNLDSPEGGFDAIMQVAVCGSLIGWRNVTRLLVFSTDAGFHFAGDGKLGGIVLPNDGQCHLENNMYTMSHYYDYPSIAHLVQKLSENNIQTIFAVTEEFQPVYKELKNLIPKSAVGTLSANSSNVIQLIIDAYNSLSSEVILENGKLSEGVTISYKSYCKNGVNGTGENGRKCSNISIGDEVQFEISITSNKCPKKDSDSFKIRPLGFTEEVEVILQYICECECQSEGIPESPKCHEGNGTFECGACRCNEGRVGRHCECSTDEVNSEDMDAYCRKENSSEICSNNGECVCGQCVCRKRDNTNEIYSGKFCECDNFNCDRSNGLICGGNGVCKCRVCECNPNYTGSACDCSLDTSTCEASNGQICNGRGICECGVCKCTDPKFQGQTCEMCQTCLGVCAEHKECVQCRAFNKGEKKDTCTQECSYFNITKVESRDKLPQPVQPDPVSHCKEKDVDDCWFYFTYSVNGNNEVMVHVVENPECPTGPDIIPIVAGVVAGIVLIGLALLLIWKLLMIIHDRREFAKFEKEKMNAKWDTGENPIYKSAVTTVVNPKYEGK
Sequence of Integrin beta-1 (Homo sapiens) + Integrin alpha-4 (Homo sapiens) (P13612 whole entry, looked up): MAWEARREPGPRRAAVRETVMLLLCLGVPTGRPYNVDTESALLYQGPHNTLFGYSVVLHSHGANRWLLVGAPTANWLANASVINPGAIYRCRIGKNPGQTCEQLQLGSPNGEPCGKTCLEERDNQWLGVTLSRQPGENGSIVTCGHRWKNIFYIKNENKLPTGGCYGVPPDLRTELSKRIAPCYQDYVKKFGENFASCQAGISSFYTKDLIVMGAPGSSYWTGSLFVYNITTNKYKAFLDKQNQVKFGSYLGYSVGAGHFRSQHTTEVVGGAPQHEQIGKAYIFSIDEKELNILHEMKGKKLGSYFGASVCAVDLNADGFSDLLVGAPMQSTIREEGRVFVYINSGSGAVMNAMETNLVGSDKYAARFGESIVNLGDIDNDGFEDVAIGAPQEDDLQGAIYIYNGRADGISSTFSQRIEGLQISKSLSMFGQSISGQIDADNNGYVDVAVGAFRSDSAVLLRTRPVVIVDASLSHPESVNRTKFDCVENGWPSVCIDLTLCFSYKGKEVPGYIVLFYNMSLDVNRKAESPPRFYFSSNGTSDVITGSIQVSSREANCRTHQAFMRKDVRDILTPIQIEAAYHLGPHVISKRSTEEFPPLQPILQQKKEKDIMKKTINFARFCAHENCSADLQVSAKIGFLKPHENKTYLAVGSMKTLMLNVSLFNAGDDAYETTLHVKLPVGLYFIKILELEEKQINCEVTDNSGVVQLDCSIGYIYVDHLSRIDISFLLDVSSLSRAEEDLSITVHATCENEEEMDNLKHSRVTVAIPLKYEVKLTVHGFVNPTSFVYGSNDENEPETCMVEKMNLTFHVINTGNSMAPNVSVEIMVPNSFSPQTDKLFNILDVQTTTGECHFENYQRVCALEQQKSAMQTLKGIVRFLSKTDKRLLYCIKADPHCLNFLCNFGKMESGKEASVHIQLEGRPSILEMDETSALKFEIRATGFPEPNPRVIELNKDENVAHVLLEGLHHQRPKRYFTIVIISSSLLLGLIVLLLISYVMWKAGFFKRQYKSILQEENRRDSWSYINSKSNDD
Sequence of Beta-adrenergic receptor kinase 1 (Homo sapiens) (P25098 whole entry, looked up): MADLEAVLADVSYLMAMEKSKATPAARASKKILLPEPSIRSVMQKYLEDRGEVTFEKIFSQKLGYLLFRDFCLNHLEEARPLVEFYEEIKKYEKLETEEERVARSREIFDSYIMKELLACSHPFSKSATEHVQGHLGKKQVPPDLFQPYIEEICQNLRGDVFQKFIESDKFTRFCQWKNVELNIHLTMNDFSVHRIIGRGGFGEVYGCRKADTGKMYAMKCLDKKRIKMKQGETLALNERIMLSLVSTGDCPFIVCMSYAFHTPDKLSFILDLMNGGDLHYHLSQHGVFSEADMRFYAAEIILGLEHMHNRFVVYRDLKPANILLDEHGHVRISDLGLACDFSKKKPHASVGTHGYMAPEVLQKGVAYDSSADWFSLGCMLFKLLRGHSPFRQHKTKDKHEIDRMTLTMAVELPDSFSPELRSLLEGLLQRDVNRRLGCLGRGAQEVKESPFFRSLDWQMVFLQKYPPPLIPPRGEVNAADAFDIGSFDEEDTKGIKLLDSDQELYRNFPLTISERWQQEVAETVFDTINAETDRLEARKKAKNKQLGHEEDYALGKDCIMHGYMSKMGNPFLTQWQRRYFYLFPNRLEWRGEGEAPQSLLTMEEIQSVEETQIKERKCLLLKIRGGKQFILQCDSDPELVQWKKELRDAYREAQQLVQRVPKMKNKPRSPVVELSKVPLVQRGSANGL
Sequence of ATP-binding cassette sub-family B member 6 (Homo sapiens) (Q9NP58 whole entry, looked up): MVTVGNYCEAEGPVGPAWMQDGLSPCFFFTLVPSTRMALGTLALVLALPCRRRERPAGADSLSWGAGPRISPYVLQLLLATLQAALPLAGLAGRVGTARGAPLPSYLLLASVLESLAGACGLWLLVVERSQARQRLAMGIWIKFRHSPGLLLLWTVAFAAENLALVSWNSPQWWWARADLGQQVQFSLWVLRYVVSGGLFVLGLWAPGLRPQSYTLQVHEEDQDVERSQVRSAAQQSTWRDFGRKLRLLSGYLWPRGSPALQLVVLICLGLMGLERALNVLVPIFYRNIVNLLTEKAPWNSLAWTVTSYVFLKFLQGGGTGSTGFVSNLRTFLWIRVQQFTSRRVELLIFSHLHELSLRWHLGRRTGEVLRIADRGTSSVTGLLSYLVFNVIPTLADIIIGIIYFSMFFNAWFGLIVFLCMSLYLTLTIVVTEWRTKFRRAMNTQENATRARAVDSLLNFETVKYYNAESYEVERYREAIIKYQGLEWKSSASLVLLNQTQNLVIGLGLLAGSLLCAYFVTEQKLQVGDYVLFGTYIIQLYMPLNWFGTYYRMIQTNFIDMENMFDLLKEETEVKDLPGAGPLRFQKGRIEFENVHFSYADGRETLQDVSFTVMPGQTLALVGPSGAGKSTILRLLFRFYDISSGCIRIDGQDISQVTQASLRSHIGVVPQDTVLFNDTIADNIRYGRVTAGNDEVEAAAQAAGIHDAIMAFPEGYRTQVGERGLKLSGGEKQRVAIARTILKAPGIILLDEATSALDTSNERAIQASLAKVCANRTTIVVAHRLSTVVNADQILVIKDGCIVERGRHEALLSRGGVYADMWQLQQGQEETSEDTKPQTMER

For the molecule `O=C1OC(c2ccc(O)cc2)(c2ccc(O)cc2)c2ccccc21`, the percent of DMSO control GFP in [1] is 97.1% (inactive). The GFP response vs DMSO in assay [2] was 102% (inactive); in assay [4], 103% (inactive). In addition, in [3], the percent response of DMSO control is 101% (inactive). Moreover, the GFP response, % of DMSO in [5] is 100% (inactive). The double positive events in assay [6] came out at 62.5%. Further, in assay [6], the vesicle binding response is 180% (inactive). Further, the figures for the inhibition in [7], in assay [10] and in assay [14] were 9.09% (inactive), 28% (inactive) and 6% (inactive), respectively. The superoxide response (% of plate) in assay [8] is 99.3% (inactive). In assay [9], the aptamer binding inhibition is 1% (inactive). In addition, the response in [11] is -0.84% (inactive). The binding (% of control) in assay [12] was 103% (inactive). In addition, the efflux inhibition (fraction of control) in assay [13] is -0.12 (inactive). Also, in assay [15], the differentiation response is -24.4% (inactive).
`Cc1ccccc1-c1coc2cc(O)ccc2c1=O`: the percent of DMSO control GFP in [1] was 98.5% (inactive). In addition, the GFP response vs DMSO in assay [2] is 96.9% (inactive); in assay [4] it was 116% (inactive). In assay [3], the percent response of DMSO control was 90% (inactive). Further, in assay [5], the GFP response, % of DMSO is 97.3% (inactive). This molecule displayed a double positive events in [6] of 60.2%. For the same molecule, the vesicle binding response in assay [6] was 187% (inactive). The values for the inhibition in [7], in [10] and in assay [14] were -21.7% (inactive), 30.2% (inactive) and 8% (inactive), respectively. The superoxide response (% of plate) in [8] is 89.2% (inactive). The aptamer binding inhibition in [9] was 4% (inactive). For the same molecule, the response in [11] is 0.4% (inactive). In assay [12], the binding (% of control) was 99.1% (inactive). In addition, the efflux inhibition (fraction of control) in [13] was -0.05 (inactive). Further, in [15], the differentiation response was -14.7% (inactive).
For the molecule `CCN(CC)Cc1c[nH]c2c(C(=O)OC)cccc12`, in assay [1], the percent of DMSO control GFP is 98.8% (inactive). The GFP response vs DMSO in assay [2] is 104% (inactive); in [4], 102% (inactive). Besides, in assay [3], the percent response of DMSO control is 105% (inactive). The GFP response, % of DMSO in assay [5] is 99.1% (inactive). The molecule further gave a double positive events in assay [6] of 60.2%. The vesicle binding response in assay [6] was 183% (inactive). In addition, the inhibition is 10% (inactive) in [7], 12.3% (inactive) in [10] and 7% (inactive) in assay [14]. For the same molecule, the superoxide response (% of plate) in assay [8] was 98.4% (inactive). Also, in assay [9], the aptamer binding inhibition is 0% (inactive). For the same molecule, the response in assay [11] was -5.36% (inactive). The binding (% of control) in assay [12] is 105% (inactive). In assay [13], the efflux inhibition (fraction of control) is -0.28 (inactive). Further, in assay [15], the differentiation response was -24.4% (inactive).
Regarding `Nc1cccc2c1nnn2C1OC(CO)C(O)C(O)C1O` (stereo not given), the percent of DMSO control GFP in assay [1] was 104% (inactive). Moreover, the values for the GFP response vs DMSO in assay [2] and in assay [4] were 94.8% (inactive) and 85.3% (inactive), respectively. In addition, the percent response of DMSO control in assay [3] was 102% (inactive). The GFP response, % of DMSO in [5] was 102% (inactive). The molecule also gave a double positive events in [6] of 58%. Further, the vesicle binding response in [6] is 192% (inactive). Besides, the inhibition in assay [7] was -3.97% (inactive); in [10], -6.04% (inactive); in assay [14] it was 4% (inactive). For the same molecule, in assay [8], the superoxide response (% of plate) is 82.8% (inactive). In assay [9], the aptamer binding inhibition is 0% (inactive). In addition, the response in assay [11] was 4.02% (inactive). Also, the binding (% of control) in assay [12] is 105% (inactive). The efflux inhibition (fraction of control) in assay [13] was -0.05 (inactive). Also, the differentiation response in [15] was -18% (inactive).
On to `COc1cc2c(cc1OC)C(c1cc(OC)c(OC)c(OC)c1)NCC2` (stereo not given), for which, in [1], the percent of DMSO control GFP is 101% (inactive). Further, the GFP response vs DMSO in [2] was 103% (inactive); in assay [4] it was 90.3% (inactive). For the same molecule, the percent response of DMSO control in [3] was 108% (inactive). Further, in assay [5], the GFP response, % of DMSO is 102% (inactive). In [6], this molecule returned a double positive events of 59.3%. The vesicle binding response in [6] is 148% (inactive). For the same molecule, the inhibition in assay [7] is -0.24% (inactive); in [10] it was -5.98% (inactive); in assay [14], 7% (inactive). Further, in assay [8], the superoxide response (% of plate) was 102% (inactive). Moreover, the aptamer binding inhibition in [9] is 2% (inactive). The response in [11] was -3.82% (inactive). In addition, in assay [12], the binding (% of control) was 96% (inactive). The efflux inhibition (fraction of control) in assay [13] was -0.01 (inactive). Besides, the differentiation response in [15] is -14.7% (inactive).
